Measured values reported in PubChem BioAssay AID1159580 (chemical genetic matrix, 2015).
Values joined by “and” are separate entries in the source; they are usually repeats but may differ in a detail not shown here. Equal entries are not always repeated. The campaign covered roughly 5,500 compounds. About 2,000 (36%) were called active. Inconclusive results (about 18%) are left out. Rule as the data show it: active = normalized growth mostly below about 0.91 (no sharp cut-off); inconclusive = no clear call, values can overlap the other calls; inactive = mostly above about 0.92. This is one part of the list.

Assay: chemical genetic growth profiling, strain panel (AID 1159580);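 also: tested at 20 µM; growth read once vehicle control cultures reached saturation at 30 °C; 1 = growth at the plate median or of vehicle wells; lower values mean less growth of the strain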
Conditions: S. cerevisiae deletion strains, growth OD

Measured: normalized growth

CCn1cc(C(=O)O)c(=O)c2cnc(N3CCCC3)nc21
inactive: locus YAL026C, strain drs2, active compounds read low 0.956 | locus YAL030W, strain snc1, active compounds read low 0.997 | locus YBL061C, strain skt5, active compounds read low 1.01 | locus YBR009C, strain hhf1, active compounds read low 1.04 | locus YBR021W, strain FUR4, active compounds read low 1.03 | locus YBR023C, strain chs3, active compounds read low 1 | locus YBR171W, strain sec66, active compounds read low 1 | locus YBR229C, strain ROT2, active compounds read low 1.01 | locus YBR231C, strain swc5, active compounds read low 1.03 | locus YBR279W, strain paf1, active compounds read low 0.989 | locus YCL011C, strain gbp2, active compounds read low 1 | locus YCL016C, strain dcc1, active compounds read low 1 | locus YCL029C, strain bik1, active compounds read low 0.997 | locus YCL061C, strain MRC1, active compounds read low 1 | locus YCL069W, strain vba3, active compounds read low 0.997 | locus YCR088W, strain abp1, active compounds read low 1.01 | locus YDL005C, strain med2, active compounds read low 1 | locus YDL035C, strain GPR1, active compounds read low 1.02 | locus YDL040C, strain nat1, active compounds read low 0.991 | locus YDL074C, strain BRE1, active compounds read low 1.04 | locus YDL101C, strain DUN1, active compounds read low 1.02 | locus YDL134C, strain PPH21, active compounds read low 1.03 | locus YDL185W, strain tfp1, active compounds read low 1.01 | locus YDL192W, strain arf1, active compounds read low 0.993 | locus YDR001C, strain nth1, active compounds read low 1.01 | locus YDR069C, strain doa4, active compounds read low 1 | locus YDR101C, strain arx1, active compounds read low 0.999 | locus YDR137W, strain rgp1, active compounds read low 0.95 | locus YDR159W, strain sac3, active compounds read low 1.01 | locus YDR162C, strain NBP2, active compounds read low 1.01 | locus YDR195W, strain ref2 1.04 | locus YDR297W, strain sur2, active compounds read low 1.01 | locus YDR318W, strain mcm21, active compounds read low 1 | locus YDR334W, strain swr1, active compounds read low 1.01 | locus YDR335W, strain msn5, active compounds read low 1 | locus YDR388W, active compounds read low 1.01 | locus YDR392W, strain spt3, active compounds read low 1.03 | locus YDR502C, strain sam2, active compounds read low 1.01 | locus YEL003W, strain gim4, active compounds read low 1.01 | locus YEL037C, strain rad23, active compounds read low 0.999 | locus YEL061C, strain CIN8 (second series), active compounds read low 1 | locus YEL061C, strain CIN8, active compounds read low 0.999 | locus YER015W, strain faa2, active compounds read low 1 | locus YER016W, strain bim1, active compounds read low 1.01 | locus YER110C, active compounds read low 1 | locus YER111C, strain swi4, active compounds read low 1.02 | locus YER155C, strain BEM2 (second series), active compounds read low 0.998 | locus YER155C, strain BEM2, active compounds read low 1.01 | locus YER167W, strain BCK2, active compounds read low 1.01 | locus YFR010W, strain ubp6, active compounds read low 0.997 | locus YGL078C, strain dbp3, active compounds read low 1 | locus YGL086W, strain mad1, active compounds read low 1 | locus YGL167C, strain pmr1, active compounds read low 1.01 | locus YGL173C, strain kem1, active compounds read low 1 | locus YGL227W, strain vid30, active compounds read low 1.01 | locus YGL240W, strain doc1, active compounds read low 1.05 | locus YGL248W, strain PDE1, active compounds read low 1 | locus YGL253W, strain hxk2, active compounds read low 1.04 | locus YGR078C, strain PAC10, active compounds read low 1.01 | locus YGR135W, strain pre9, active compounds read low 1.01 | locus YGR252W, strain gcn5, active compounds read low 1.12 | locus YHR013C, strain ard1, active compounds read low 0.998 | locus YHR027C, strain rpn1, active compounds read low 1 | locus YHR030C, strain SLT2, active compounds read low 1 and 0.991 | locus YHR079C, strain IRE1 (second series), active compounds read low 1 | locus YHR079C, strain IRE1, active compounds read low 0.998 | locus YHR094C, strain hxt1, active compounds read low 0.999 | locus YHR129C, strain ARP1, active compounds read low 1.02 | locus YHR142W, strain chs7, active compounds read low 0.962 | locus YHR200W, strain rpn10, active compounds read low 0.998 | locus YIL066C, strain RNR3, active compounds read low 1.01 | locus YIL073C, strain SPO22, active compounds read low 1.1 | locus YIL125W, strain kgd1, active compounds read low 1.01 | locus YIR030C, strain dcg1, active compounds read low 0.987 | locus YJL092W, strain hpr5, active compounds read low 1.01 | locus YJL095W, strain BCK1 (second series), active compounds read low 1 | locus YJL095W, strain BCK1, active compounds read low 1 | locus YJL115W, strain asf1, active compounds read low 0.94 | locus YJL129C, strain trk1, active compounds read low 1.11 | locus YJL134W, strain LCB3, active compounds read low 1 | locus YJL154C, strain vps35, active compounds read low 0.991 | locus YJL164C, strain tpk1, active compounds read low 0.99 | locus YJL166W, strain qcr8, active compounds read low 0.996 | locus YJL168C, strain set2, active compounds read low 1 | locus YJL187C, strain SWE1 (second series), active compounds read low 0.997 | locus YJL187C, strain SWE1, active compounds read low 1 | locus YJR043C, strain POL32, active compounds read low 1.03 | locus YJR066W, strain TOR1, active compounds read low 0.982 | locus YJR075W, strain HOC1, active compounds read low 1.02
active: locus YAL021C, strain ccr4, active compounds read low 0.898
